Compounds with a hit are over-represented: about 1.6% of the library has one in this group of screens.
KCNQ2 block = inhibitors of rat KCNQ2 potassium channel | O88943 | CHO-K1 KCNQ2, FluxOR thallium flux, 20 min; active compounds read low | B-score at 10 µM | hit rate 1.1% among 310,000 | AID 2156;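 active = fluorescence ratio B-score at most minus 3 library SDs, with starting brightness B-score within 2 library SDs, cut at about -5.5 in these data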
KCNQ2 pot = enhances the rat KCNQ2 potassium channel; O88943; CHO-K1 KCNQ2, FluxOR thallium flux fluorescence; active compounds read high; B-score at 10 µM; hit rate 0.54% among 310,000; AID 2239;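 active = fluorescence ratio B-score at least 3 SD of library B-scores, with initial fluorescence B-score within 3 of them, cut at about 5.3 in these data; same plate scores as AID 2156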;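 also: B-score of peak minus minimum over baseline fluorescence ratio after K+ and Tl+ stimulus; positive B-score means potentiation of KCNQ2 with more thallium influx and brighter signal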
Kir21 conf inh = confirmation of mouse Kir2.1 potassium channel inhibitors. Kir2.1-expressing cells, FluxOR thallium flux fluorescence; active compounds read low. AID 2032. shares compounds with KCNQ2 pot. hit rate 41% among 2,300. Tl flux remaining, % of negative control (active compounds read low), % at 10 µM;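 active = Primary-screen hit whose thallium flux fell at least 3 control SD below untreated wells in both duplicates, with normal baseline fluorescence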;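 also: 0% = blank wells without stimulus and 100% = stimulated no-compound controls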
HEK293 ctr = alters thallium flux in parental HEK293 cells, Kir2.1 counter-screen. shares compounds with KCNQ2 pot. FluxOR thallium flux fluorescence; 0% = unstimulated blank wells. FluxOR signal as % of negative control (100 = no effect), % at 10 µM. hit rate 19% among 2,300. AID 2105;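 active = dye signal at least 3 control SD above or below untreated wells in both duplicates, raw fluorescence within 3, either direction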;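 also: percent is based on the flux ratio of peak minus minimum fluorescence over baseline F0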
CHO-K1 Tl ctr = counter-screen for KCNQ2 potentiators: effect in parental CHO-K1 cells. shares compounds with KCNQ2 pot. FluxOR thallium flux fluorescence; zero = vehicle mean+3SD, 100% = vehicle-minus-blank window. activity increase over 3SD of controls, % at 10 µM. hit rate 43% among 1,200. AID 2282;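 active = signal rise of at least 3 SD above the untreated control mean, in both duplicate wells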;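 also: counter screen of KCNQ2 potentiator hits so any rise reflects channel-independent effects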
KCNQ1 pot spec = selectivity of KCNQ2 potentiators: effect on human KCNQ1 | shares compounds with KCNQ2 pot | CHO KCNQ1 stable, FluxOR thallium flux fluorescence; beyond 3SD, as % of vehicle-control signal | activation over 3SD threshold, % at 10 µM | hit rate 28% among 1,200 | AID 2283;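 active = fluorescence ratio rise of at least 3 SD of vehicle wells above their mean, in both replicate wells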;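 also: 0% = vehicle mean plus 3 SD and 100% = vehicle minus unstimulated blank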
KCNQ2 pot confirm = confirmation of rat KCNQ2 potassium channel potentiators | hit rate 68% among 1,200 | CHO-KCNQ2 cells, FluxOR thallium flux fluorescence | shares compounds with KCNQ2 pot | AID 2287 | potentiation, less the hit threshold, % at 10 µM;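 active = fluorescence ratio rising 3 SD or more over the vehicle control mean in both replicates, plus primary screen hit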;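 also: peak minus minimum thallium fluorescence divided by baseline after K/Tl stimulus; 0% = vehicle mean plus 3 SD and 100% = vehicle minus unstimulated blank difference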
Kir2-1 sel = mouse Kir2.1 off-target activity of KCNQ2 potentiators; shares compounds with KCNQ2 pot; HEK293 Kir2.1, FluxOR thallium flux fluorescence; activity over 3SD threshold, % at 10 µM; hit rate 2% among 1,200; AID 2345;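 active = fluorescence ratio rise of at least 3 SD above the vehicle-control mean, seen in both replicates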;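 also: 0% = vehicle mean plus 3 SD and 100% = vehicle minus no-stimulus blank window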
KCNQ2 W236L MoA = KCNQ2 potentiators acting on retigabine-insensitive rat KCNQ2 W236L mutant | shares compounds with KCNQ2 pot | CHO KCNQ2-W236L, automated patch clamp current | current increase over 3SD of negative controls (%), active compounds read high, % at 25 µM | hit rate 10% among 940 | AID 2558;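 active = current increase at least 3 SD of the untreated controls above them in both duplicate recordings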
* hit, by the source's call; i = inactive; · = no result shown.

SMILES	KCNQ2 block	KCNQ2 pot	Kir21 conf inh	HEK293 ctr	others
NC(=NCCc1c[nH]c2ccccc12)NC(=O)c1ccc(F)cc1	i	0.4	34%*	i
CC(NC(=O)/C(C#N)=C/c1ccc([N+](=O)[O-])o1)c1ccccc1 (stereo unspecified)	i	·	i	64%*
CC1CCCN(C(=O)COc2ccc(Nc3ccccc3)cc2)C1 (stereo unspecified)	i	·	·	·
CCOc1ccccc1NC(=O)CSc1nncc2ccccc12	i	0.61	·	·
c1ccc(CSc2nnnn2-c2cccc3ccccc23)nc1	i	·	66%*	i
Cc1c(Cl)cccc1NC(=O)CSC(N)=O	i	4.6	·	·
CCOC(=O)N1CCN(C(=O)c2ccc(CS(=O)(=O)c3ccccc3OC)o2)CC1	i	0.24	·	·
COc1ccc(C(=O)NNC(=O)CCn2nnc(-c3ccc(Cl)cc3)n2)cc1OC	i	·	·	·
CC(C)c1ccc(/C=N/NC(=O)c2c(Cl)cnn2C)cc1	i	0.39	·	·
Cc1cnc(C)c(N2CCN(Cc3nc(-c4ccccc4)no3)CC2)n1	i	0.49	·	·
Cn1cc([N+](=O)[O-])c(C(=O)Nc2cc(Oc3ccccc3)cc([N+](=O)[O-])c2)n1	i	1.6	·	·
CNS(=O)(=O)/C=C/c1ccccc1	i	16*	i	i	CHO-K1 Tl ctr=-4;KCNQ1 pot spec=-28;KCNQ2 pot confirm=-16;Kir2-1 sel=-33
OCCN1CCN(CCCN2c3ccccc3Sc3ccc(C(F)(F)F)cc32)CC1	i	·	30%*	i
CC(=O)c1ccc(S(=O)(=O)Oc2ccc(-c3ccc(C(=O)O)cc3)cc2)cc1	i	1.5	·	·
Cc1ccc(O)c(C(=O)CC(=O)c2ccc(Cl)cc2)c1	i	6.2*	i	i	CHO-K1 Tl ctr=-9;KCNQ1 pot spec=-18;KCNQ2 pot confirm=-11;Kir2-1 sel=-34
O=c1[nH]c(C(Cl)(Cl)Cl)nc2ccc3ccccc3c12	i	6.6*	i	174%*	CHO-K1 Tl ctr=-18;KCNQ1 pot spec=38*;KCNQ2 pot confirm=5.6*;Kir2-1 sel=-19;KCNQ2 W236L MoA=i
CC(C)(C)OC(=O)N1CCC(c2cc(=O)n3[nH]cc(C(=O)Nc4ccc(F)c(Cl)c4)c3n2)CC1	i	2.5	·	·
O=C(O)c1[nH]c2ccccc2c1CC(=O)N1CCN(c2ccccc2)CC1	i	·	·	·
CC(/C=C1\SC(=S)N(NC(=O)c2ccncc2)C1=O)=C\c1ccccc1	i	3.2	·	·
Cc1ccsc1/C=N/NC(=O)c1nnn(-c2nonc2N)c1CN(C)c1ccccc1	i	·	·	·
COc1cccc(C(=O)NCc2ccco2)c1	i	8.9*	i	74%*	CHO-K1 Tl ctr=-10;KCNQ1 pot spec=-12;KCNQ2 pot confirm=-31;Kir2-1 sel=-45
CC1=C(C(=O)OCc2ccc(C)cc2)C(c2ccc(O)c([N+](=O)[O-])c2)NC(=O)N1 (stereo unspecified)	i	0.01	·	·
CCOC(=O)C(C(=O)OCC)C(C(=O)OCC)N1CCOCC1 (stereo unspecified)	i	15*	·	·	CHO-K1 Tl ctr=-7;KCNQ1 pot spec=24*;KCNQ2 pot confirm=35*;Kir2-1 sel=-56;KCNQ2 W236L MoA=i
Cn1nnc(NC(=O)c2cccc([N+](=O)[O-])c2)n1	i	·	·	·
Cc1cc(-c2nnc(SCC(=O)Nc3ccc(C)c(C)c3)n2N)n[nH]1	i	0.3	·	·
CSCCC(NC(=O)COc1ccccc1)C(=O)OCC(=O)c1ccccc1 (stereo unspecified)	i	·	·	·
Cc1sc2nc(C(C)C)nc(SCC(=O)N3c4ccccc4CC3C)c2c1C (stereo unspecified)	i	2.4	·	·
N=C(SC1CC(=O)N(c2ccc(F)cc2)C1=O)N1N=C(c2ccccc2)CC1c1ccccc1 (stereo unspecified)	i	1.9	·	·
CC(Oc1cc(-c2ccccc2)cc2ccccc12)C(=O)N1CCOCC1 (stereo unspecified)	i	·	·	·
